# In PubChem BioAssay AID624417 (National Center for Advancing Translational Sciences (NCATS), 2012):
# In all, about 410,000 compounds went through this assay and about 6,400 (1.6%) were called active. Where a call stands in place of a potency, no number is given. About 20% were inconclusive and are not listed. Calls follow the shape of the dose curve; as a rule, active = well fitted inhibition curve with a large enough effect; inconclusive = small, poorly fitted or top-dose-only effect; inactive = no such curve, though single readings can be large or run the other way. Only a selection was taken, and actives are over-represented in it overall.
# Target: Glucagon-like peptide 1 receptor (Homo sapiens) (UniProt P43220)
# Test: qHTS of GLP-1 Receptor Inverse Agonists (Inhibition Mode); also: nearly all actives have a fitted effect of over 55% in size
# Conditions: HEK293 GLP-1R CRE-luciferase, luminescence, 24 h, GLP-1R form is constitutively active; series mostly up to 38.3 µM
# Description: The overall goal of this project was to develop a novel assay for discovering small molecule ligands for class B1 G protein-coupled receptors (GPCRs). Very few agonists (or inverse agonists in inhibition mode) with generally weak activity for this entire group of physiologically important receptors are known to date. To establish proof-of-principle that this critical bottleneck can be overcome with a suitable screening approach, our studies focused on the class B1 receptor for glucagon-like peptide-1 (GLP-1R), a potential therapeutic target for diabetes and neurodegenerative disease. The assay was developed using a cell-based functional readout. Toward this goal, stably transfected HEK293 cell clones were established that co-express (i) a cAMP-responsive luciferase reporter gene, and (ii) constitutively active GLP-1R that upon ligand interaction inhibit (inverse agonists) the luciferase activity. In addition, two control cell lines were developed: (i) one that express only the cAMP-responsive reporter gene to enable initial exclusion of GLP-1R independent effects of candidate probes; and (ii) one with the reported gene cloned with another constitutively active orphan receptor GPR119 to enable exclusion of GLP-1R independent inhibitor effects of candidate inverse agonists. To that end, this assay was optimized for 1536-well format and screened against the MLSMR. […] NIH Molecular Libraries Probe Production Network [MLPCN] NIH Chemical Genomics Center [NCGC] Grant: NS064851 PI Name: Martin Beinborn, Tufts Medical Center
# Six ul of cell suspension (200 cells/uL in DMEM + 10% Nu serum + 1% pen-strep) is dispensed in a white solid 1536-well plate. The plates are incubated for 12 hours at 37 deg C at 5% CO2 followed by addition of 23 nL compounds. After 24 hr incubation at 37 deg C and 5% CO2, 3 uL of luciferase assay detection reagent is added. A luminescence read is obtained on the PerkinElmer Viewlux after 12 min incubation at room temperature.
# Potency is read from the fitted curve at half-maximal effect.
# Glucagon-like peptide 1 receptor (Homo sapiens), sequence (P43220 whole entry, looked up): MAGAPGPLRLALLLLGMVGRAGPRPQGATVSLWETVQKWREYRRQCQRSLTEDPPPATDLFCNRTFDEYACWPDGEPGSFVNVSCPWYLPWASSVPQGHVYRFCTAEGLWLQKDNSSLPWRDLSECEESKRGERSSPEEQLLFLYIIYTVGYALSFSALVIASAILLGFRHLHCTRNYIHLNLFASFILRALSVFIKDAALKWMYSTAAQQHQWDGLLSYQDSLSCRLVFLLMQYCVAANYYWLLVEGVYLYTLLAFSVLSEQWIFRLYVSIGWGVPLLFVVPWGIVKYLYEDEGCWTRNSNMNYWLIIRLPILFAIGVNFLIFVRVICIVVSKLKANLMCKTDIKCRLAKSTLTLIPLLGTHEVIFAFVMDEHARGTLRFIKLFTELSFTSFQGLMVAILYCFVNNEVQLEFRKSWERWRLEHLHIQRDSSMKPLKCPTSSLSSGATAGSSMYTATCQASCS
row,SMILES,Potency
1,COCCCNC(=O)c1cccc2c(-c3ccc(O)c(OC)c3)coc12,inactive
2,CCCCCN(C(=O)NC(=O)Nc1ccccc1OC)S(C)(=O)=O,inactive
3,Cc1ccccc1OCC(=O)Nc1ccc(N2CCN(C(=O)C(C)C)CC2)c(Cl)c1,3.98 µM (active)
4,Nc1nc(CSc2nnnn2-c2ccccc2)nc(Nc2ccccc2)n1,inactive
5,COc1cccc(NC(=O)C2(C)CCN2C(=O)CCC2CCCC2)c1 (stereo unspecified),inactive
6,Cc1ccc2sc(N(CCN(C)C)C(=O)/C=C/c3cccs3)nc2c1C,inactive
7,Cc1ccc2c(c1)C1CN(C)CCC1N2S(=O)(=O)c1ccc(Oc2ccc([N+](=O)[O-])cc2)cc1 (stereo unspecified),11.2 µM (active)
8,Cc1ccc2nc(N(CCN(C)C)C(=O)C3=COCCO3)sc2c1,inactive
9,O=C(CN1CCN(Cc2ccccc2)CC1)NC(c1ccccc1)c1ccccc1,10 µM (active)
10,CC1(C(=O)Nc2cccc3cccnc23)CCN1C(=O)CCC1CCCC1 (stereo unspecified),inactive
11,COc1ccc(Cl)cc1NC(=O)CN(C)C(=O)c1cn(-c2ccccc2)nc1-c1cccs1,inactive
12,CC(C)C[C@H]1CN([C@@H](Cc2ccccc2)CN2CCC[C@@H]2CN2C(=O)C(=O)NC[C@@H]2Cc2ccc(O)cc2)C(=O)C(=O)N1CCc1ccccc1,inactive
13,Cc1cccc(C)c1NC(=O)C(c1cccc2ccccc12)n1c(=O)c(-c2ccco2)nc2ccccc21 (stereo unspecified),inactive
14,C[C@@H]1CC2=C(C(=O)OC(C)(C)O2)[C@@H](C2CC2)O1,inactive
15,CCN(Cc1cc2cc(C)ccc2[nH]c1=O)S(=O)(=O)c1ccccc1,inactive
16,Cc1ccc(CN(N=Nc2nonc2N)c2nonc2N)c(C)c1,2.82 µM (active)
17,CCc1cccc(NC(=O)CCNS(=O)(=O)c2cccc3nonc23)c1,inactive
18,O=C(Nc1ccc(Br)cc1)c1ccc(Br)c(S(=O)(=O)NCc2ccccc2)c1,10 µM (active)
19,CC(C)CCC(=O)Nc1cc(S(=O)(=O)N2CCOCC2)ccc1N1CCCC1,inactive
20,O=C1OCCN1C(=O)[C@H]1[C@H](c2ccc(Cl)cc2)C(c2cccc(Cl)c2)=NN1c1ccc(Br)cc1,7.94 µM (active)
21,CN1c2ccc([N+](=O)[O-])cc2C(C)(C)C12C=Cc1cc(C(=O)O)ccc1O2 (stereo unspecified),inactive
22,Cc1ccc(-c2cnc(C3CC3)o2)cc1S(=O)(=O)Nc1cccc(C)c1C,inactive
23,O=C(CCNS(=O)(=O)c1ccc(Br)cc1)NCC1CCCO1 (stereo unspecified),inactive
24,CC1(C(=O)NCc2ccccc2)CSCC(=O)N1CCCn1ccnc1 (stereo unspecified),inactive

row,SMILES,Potency
1,Cc1nnc(SC(C)C(=O)c2c[nH]c3ccccc23)n1C1CC1 (stereo unspecified),inactive
2,O=C(N/N=C/c1ccc(OC(=O)c2ccccc2Cl)cc1)c1ccc(O)cc1,inactive
3,Cc1ccc(NC(=O)[C@H](Cc2ccccc2)NC(=O)CC[C@H]2O[C@@H](n3ccc(=O)[nH]c3=O)[C@H](O)[C@@H]2O)cc1C,inactive
4,CC(=O)c1ccc(Nc2nc(C(N)c3ccccc3)cs2)cc1 (stereo unspecified),inactive
5,CCOc1nc(NCCN2CCOCC2)nc(Nc2ccc(C)cc2)n1,inactive
6,N#C/C(=C(/O)COc1cccc2ccccc12)c1nc2ccccc2[nH]1,inactive
7,CC1(C)C(C=C(Cl)Cl)C1C(=O)N(Cc1ccc(Cl)cc1)C1CCS(=O)(=O)C1 (stereo unspecified),8.91 µM (active)
8,COc1ccc(C(=O)Nc2sc(C)c(C)c2CN2CCOCC2)cc1,inactive
9,CC(C)c1cc(Cn2c3ccccc3c(=O)n2C(C)Cn2cc(C3CC3)nn2)on1 (stereo unspecified),inactive
10,O=C(CN1CCN(c2ccccc2)CC1)Nc1ccc(F)cc1,inactive
11,Cc1cccc(N2CCN(Cc3nc(C4CC4)no3)CC2)n1,inactive
12,CC(=O)Nc1cccc(-c2cc3nc(NCc4cccnc4)n(C)c(=O)c3s2)c1,inactive
13,COc1ccc(C)cc1N(CC(=O)N1CCC(C)CC1)S(=O)(=O)c1ccc(C)cc1,inactive
14,Cc1ccc(NC(=O)CCNS(=O)(=O)c2ccc3c(c2)oc(=O)n3C)cc1C,inactive
15,COc1ccc(C(C(=O)Nc2c(C)cccc2C)N2CCN(c3ccc(C)cc3)CC2)cc1 (stereo unspecified),inactive
16,C=C(Br)Cn1c(CCCC)nc2ccccc21,2.82 µM (active)
17,Cc1ccccc1N1CCN(S(=O)(=O)c2ccc3ccccc3c2)CC1,10 µM (active)
18,CCN(CC)C(=O)C1=C(C)N(Cc2ccc(OC)cc2)C(=O)C(CC(=O)NCc2ccco2)C1 (stereo unspecified),inactive
19,COc1ccccc1NC(=O)[C@H](COCc1ccccc1)NC(=O)OC(C)(C)C,10 µM (active)
20,Oc1ccc(/C=N/Nc2ccc(C(F)(F)F)cn2)cc1O,inactive
21,Cc1ccccc1CN1C(=O)c2ccccc2Sc2ccc(C(=O)NCCCN3CCOCC3)cc21,inactive
22,CCOc1ccccc1C1CC(c2ccccc2)Nc2nc(N)nn21 (stereo unspecified),inactive
23,Cc1ccc(C(=O)NC(C)C(c2cccs2)N2CCOCC2)cc1C (stereo unspecified),inactive
24,O=C(NC1CCCC1)C1c2ccccc2OCC(=O)N1CC(F)(F)F (stereo unspecified),inactive

row,SMILES,Potency
1,COc1ccc(C(O)c2nc(-c3ccc4c(c3)OCO4)cs2)cc1 (stereo unspecified),inactive
2,COC(=O)C(Cc1c[nH]c2ccccc12)NC(=O)CCNC(=O)c1ccco1 (stereo unspecified),inactive
3,COc1ccc(S(=O)(=O)NC(=O)C2(C)CCN2C(=O)c2ccccc2CCc2ccccc2)cc1 (stereo unspecified),inactive
4,CCCCN1C(=O)C(CC(=O)NC(c2ccccc2)c2ccccc2)CC(C(=O)N2CCOCC2)=C1C (stereo unspecified),inactive
5,C[C@H](NC(=O)OC(C)(C)C)c1nnc(SCC(=O)Nc2ccc(Br)cc2)o1,inactive
6,Cc1ccn(CC(=O)NC2CCCN(Cc3ccccc3F)C2)n1 (stereo unspecified),inactive
7,Cc1ccccc1NC(=O)CSc1nc2ccc(Nc3nc(N4CCOCC4)nc(N4CCOCC4)n3)cc2s1,inactive
8,COc1ccc(NC(=O)CSc2nccn2Cc2ccc3c(c2)OCO3)cc1,inactive
9,CCOc1ccc(CNC(=O)C2CCN(c3nnc(-n4cccc4CNc4ccc(C)cc4)s3)CC2)cc1OC,inactive
10,COc1ccc(/C=N/Nc2ncnc3sc4c(c23)CCCC4)cc1O,10 µM (active)
11,COc1ccc(NC(=O)C2COc3ccccc3O2)cc1 (stereo unspecified),inactive
12,COc1cccc(-c2nc(CS(=O)(=O)CC(=O)N3CCN(c4cc(C)ccc4C)CC3)c(C)o2)c1,7.94 µM (active)
13,C/C(=N\NC(=O)C(N)=O)c1ccc2c(c1)OCCO2,inactive
14,Cc1cccc(S(=O)(=O)N(C)C[C@H]2OCc3cnnn3CCCC(=O)N([C@@H](C)CO)C[C@H]2C)c1,inactive
15,CC1=C(C(=O)Nc2cccc(C(=O)NCC(C)c3ccccc3)c2)SCCO1 (stereo unspecified),inactive
16,COc1ccc(N2CCN(CCNC(=O)c3nnc(Cc4c(F)cccc4Cl)o3)CC2)cc1,inactive
17,CCc1cc(-c2nnn(CCC3COCCO3)c2CC)ccc1-c1cn(Cc2ccc3ccccc3c2)nn1 (stereo unspecified),inactive
18,Cc1[nH]c2ccccc2c1C(=O)C(=O)NCc1nnnn1-c1cccc(F)c1,inactive
19,CCOc1cccc(C(=O)Nc2cnn(Cc3ccccc3)c2)c1,10 µM (active)
20,CCC1OC(C2CC2)CC2=C1C(=O)OC(C)(C)O2 (stereo unspecified),inactive
21,CCCN(CC1COc2ccccc2O1)C(=S)Nc1ccc(C)cc1 (stereo unspecified),11.2 µM (active)
22,CCOC(=O)c1c(NC(=S)SC)sc(C(=O)N2CCc3ccccc3C2)c1C,inactive
23,CC(C)(C)C(=O)COC(=O)c1cc(S(=O)(=O)N2CCCCC2)ccc1N1CCOCC1,inactive
24,CC(OC(=O)c1cccc(S(=O)(=O)N2CCOCC2)c1)C(=O)NCC1CCCCC1 (stereo unspecified),inactive

row,SMILES,Potency
1,CC(OC(=O)c1cccnc1Cl)C(=O)NC1CCCCC1 (stereo unspecified),inactive
2,CCN(CC)CCCNC(=O)c1cn(C)c2ccc(S(=O)(=O)N(C)C3CCCCC3)cc2c1=O,inactive
3,O=S(=O)(O)c1nc2ccccc2n1Cc1ccc(Cl)cc1Cl,10 µM (active)
4,COc1ccc(C2(c3ccc(OC)cc3)NC(=O)N(CC(=O)Nc3cc(C)on3)C2=O)cc1,inactive
5,COc1ccc(C(O)c2nc(-c3ccc(OC)nc3)cs2)cc1 (stereo unspecified),inactive
6,Cc1ccc(NC(=S)N/N=C2/CCCc3c(C)cc(C)cc32)cc1,inactive
7,Cn1c(C(=O)NCCCN2CCN(c3cccc(Cl)c3)CC2)cc2c(=O)n(C)c3ccccc3c21,inactive
8,CC(C)(C)OC(=O)N1CCN(C(=O)c2[nH]c(C(F)(F)F)nc2-c2ccccc2)CC1,inactive
9,COC(=O)Nc1nc2ccc(Sc3ccccc3)cc2[nH]1,1.12 µM (active)
10,CCN(CC(=O)Nc1cc(Cl)ccc1C)C(=O)CSCc1ccc(C)cc1,10 µM (active)
11,COc1cc(C=O)c(Br)cc1OCC(=O)NCc1ccccc1,inactive
12,Cc1cc(S(=O)(=O)Nc2ccc(C(=O)NCC(c3ccco3)N3CCCC3)cc2)ccc1F (stereo unspecified),inactive
13,CCN(CC)S(=O)(=O)c1ccc(N2CCCC2)c(NS(=O)(=O)c2cccs2)c1,inactive
14,COc1ccc(CCNC(=O)Nc2ccc3c(c2)c(=O)n(C)n3C)cc1OC,inactive
15,COc1ccc(-c2ccc(CN3C(C(C)C)C(=O)N(Cc4cn(CC5CCCCC5)nn4)CCS3(=O)=O)cc2)cn1 (stereo unspecified),inactive
16,OC[C@@H]1CN(Cc2cccs2)C[C@H](n2cnc3c(NC4CCCC4)ncnc32)O1,inactive
17,Cc1noc(C)c1NC(=O)N(C)C[C@@H]1Oc2cc(Br)ccc2S(=O)(=O)N([C@@H](C)CO)C[C@H]1C,inactive
18,Cc1ccc(-n2c(C)cc(C(=O)CSc3nnc4ccccn34)c2C)cc1,8.91 µM (active)
19,Cn1c(NCc2cccnc2)nc2cc(-c3ccc(F)cc3)sc2c1=O,inactive
20,O=c1cc(CN2CCN(c3cccc(Cl)c3)CC2)c2cc3c(cc2o1)CCCC3,inactive
21,N#CCSc1nc2ccc(N3CCOCC3)cc2c(=O)n1CCc1ccccc1,inactive
22,CS(=O)(=O)N(CC(=O)N1CCc2ccccc2C1)c1ccc(Br)cc1,inactive
23,Cc1cccc(NS(=O)(=O)c2ccc(-c3cnc(C4CC4)o3)cc2)c1,0.891 µM (active)
24,Cc1[nH]c2ccccc2c1C(=O)C(C)Sc1nnc(C2CC2)o1 (stereo unspecified),inactive
